Measured values published in PubChem BioAssay (NCI).
This is part of a sample that, as a whole, favours compounds with a hit. Of some 83,000 tested, about 20% had one in any assay.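 A percent growth of 40 corresponds to 60% growth inhibition; 0 means no net growth; -100 means all cells died. Active threshold: below 10.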 The source made the active and inactive calls.

What was measured:
Experiment in all cases: NCI-60 one-dose screen, 48 h (100 = growth as untreated, 0 = no growth, -100 = all killed)
Settings in all cases: 10 µM unless noted
NCI-H23 lung = tested on: NCI-H23 lung
NCI-H226 lung = tested on: NCI-H226 lung
NCI-H322M lung = tested on: NCI-H322M lung
HOP-62 NSCLC = tested on: HOP-62 NSCLC
NCI-H460 lung = tested on: NCI-H460 lung
HOP-92 NSCLC = tested on: HOP-92 NSCLC
NCI-H522 lung = tested on: NCI-H522 lung
A549/ATCC NSCLC = tested on: A549/ATCC NSCLC
786-0 renal = tested on: 786-0 renal
COLO 205 colon = tested on: COLO 205 colon
DU-145 prostate = tested on: DU-145 prostate
K-562 leukemia = tested on: K-562 leukemia
MALME-3M melanoma = tested on: MALME-3M melanoma
MDA-MB-231 breast = tested on: MDA-MB-231 breast
RXF 393 renal = tested on: RXF 393 renal
SF-268 CNS = tested on: SF-268 CNS
SF-295 CNS = tested on: SF-295 CNS
SF-539 CNS = tested on: SF-539 CNS
UACC-257 melanoma = tested on: UACC-257 melanoma
M14 melanoma = tested on: M14 melanoma

Measured: growth

C=C1CC[C@@H]2[C@](C)(COC(C)=O)[C@H](OC(C)=O)CC[C@@]2(C)[C@@H]1CC(Sc1ccccc1)C1=CCOC1=O (stereo not given in full)
inactive: NCI-H23 lung 24.5% | NCI-H322M lung 67.1% | NCI-H460 lung 21.7% | HOP-92 NSCLC 24.5% | A549/ATCC NSCLC 26.6% | DU-145 prostate 16.4% | MALME-3M melanoma 16.8% | SF-268 CNS 11.6% | SF-295 CNS 65.9% | UACC-257 melanoma 29.4%
active: NCI-H226 lung -9.88% | HOP-62 NSCLC -18.2% | NCI-H522 lung -80.6% | 786-0 renal -31.2% | COLO 205 colon -68.1% | K-562 leukemia 3.95% | MDA-MB-231 breast 7.4% | RXF 393 renal 5.01% | SF-539 CNS -43.6% | M14 melanoma -4.19%

O=[N+]([O-])C1C(c2ccccc2)C12c1ccccc1-c1ccccc12 (stereo not given)
active: NCI-H23 lung 7.97% | NCI-H460 lung -14.3% | HOP-92 NSCLC -3.91% | NCI-H522 lung -13.8% | A549/ATCC NSCLC 8.59% | 786-0 renal 4.98% | DU-145 prostate -36.8% | K-562 leukemia -12.5% | MDA-MB-231 breast 6.89% | RXF 393 renal -21.8% | SF-295 CNS -23.1% | SF-539 CNS -12.2% | M14 melanoma -10.2%
inactive: NCI-H226 lung 15% | NCI-H322M lung 29.3% | HOP-62 NSCLC 34.2% | COLO 205 colon 14.9% | MALME-3M melanoma 59.4% | SF-268 CNS 29.3% | UACC-257 melanoma 40.9%

CCN(CC)CCSc1nc(-c2ccccc2)c(C#N)c(=O)[nH]1
inactive: NCI-H23 lung 68.9% | NCI-H226 lung 116% | NCI-H322M lung 122% | HOP-62 NSCLC 55% | NCI-H460 lung 118% | HOP-92 NSCLC 120% | NCI-H522 lung 104% | A549/ATCC NSCLC 113% | 786-0 renal 97.7% | COLO 205 colon 94.9% | DU-145 prostate 112% | K-562 leukemia 129% | MALME-3M melanoma 140% | MDA-MB-231 breast 116% | RXF 393 renal 118% | SF-268 CNS 102% | SF-295 CNS 105% | SF-539 CNS 100% | UACC-257 melanoma 111% | M14 melanoma 111%

Cn1c(O)c(C=NCCN=Cc2c(O)n(C)c(=O)n(C)c2=O)c(=O)n(C)c1=O
inactive: NCI-H23 lung 97% | NCI-H226 lung 92.3% | NCI-H322M lung 89.3% | HOP-62 NSCLC 90.7% | NCI-H460 lung 107% | HOP-92 NSCLC 86.2% | NCI-H522 lung 105% | A549/ATCC NSCLC 100% | 786-0 renal 113% | COLO 205 colon 101% | DU-145 prostate 110% | K-562 leukemia 34.5% | MALME-3M melanoma 90.4% | MDA-MB-231 breast 101% | RXF 393 renal 111% | SF-268 CNS 105% | SF-295 CNS 101% | SF-539 CNS 93.9% | UACC-257 melanoma 101% | M14 melanoma 102%

Clc1ccc(Sc2cnc(-c3ccccc3)o2)cc1
inactive: NCI-H23 lung 95.5% | NCI-H226 lung 106% | NCI-H322M lung 91.9% | HOP-62 NSCLC 94.4% | NCI-H460 lung 110% | HOP-92 NSCLC 86.1% | NCI-H522 lung 99.2% | A549/ATCC NSCLC 92% | 786-0 renal 93.9% | COLO 205 colon 110% | DU-145 prostate 104% | K-562 leukemia 98.2% | MALME-3M melanoma 102% | MDA-MB-231 breast 97.2% | RXF 393 renal 115% | SF-268 CNS 93.5% | SF-295 CNS 97.4% | SF-539 CNS 96% | UACC-257 melanoma 93.6% | M14 melanoma 107%

COC(=O)/C=C1/SC(=Nc2ccc(C)cc2)N(CCc2c[nH]c3ccc(O)cc23)C1=O
inactive: NCI-H23 lung 72.7% | NCI-H226 lung 83.1% | NCI-H322M lung 97.7% | HOP-62 NSCLC 55.6% | NCI-H460 lung 52.2% | HOP-92 NSCLC 53.7% | NCI-H522 lung 42.5% | A549/ATCC NSCLC 84% | 786-0 renal 57.2% | COLO 205 colon 108% | DU-145 prostate 26.9% | K-562 leukemia 11.8% | MALME-3M melanoma 77.4% | MDA-MB-231 breast 59.3% | RXF 393 renal 47.7% | SF-268 CNS 56.3% | SF-295 CNS 76.8% | SF-539 CNS 42.9% | UACC-257 melanoma 50.2% | M14 melanoma 34.1%

C=C1C(=O)O[C@H]2[C@H]1CC/C(COC(=O)NCc1ccc(Cn3c(=O)sn(CCI)c3=O)cc1)=C\CC[C@@]1(C)O[C@@H]21
inactive: NCI-H23 lung 88.5% | NCI-H226 lung 85.7% | NCI-H322M lung 96.4% | HOP-62 NSCLC 114% | NCI-H460 lung 98.1% | A549/ATCC NSCLC 108% | 786-0 renal 59.6% | DU-145 prostate 17.2% | MDA-MB-231 breast 61% | SF-268 CNS 71.7% | SF-295 CNS 106% | SF-539 CNS 78.8% | UACC-257 melanoma 45.9% | M14 melanoma 15.7%
active: HOP-92 NSCLC -19% | NCI-H522 lung -92.8% | COLO 205 colon -24.1% | K-562 leukemia 0.268% | MALME-3M melanoma -49.9% | RXF 393 renal 0.0448%

Nc1c(C(=O)Nc2ccccc2Cl)sc2nc3c(cc12)C(O)CCC3 (stereo not given)
inactive: NCI-H23 lung 44.2% | NCI-H226 lung 52.8% | NCI-H322M lung 60.2% | HOP-62 NSCLC 41.8% | NCI-H460 lung 24.5% | HOP-92 NSCLC 46.4% | A549/ATCC NSCLC 25.4% | 786-0 renal 48.1% | DU-145 prostate 14.4% | K-562 leukemia 10.9% | MALME-3M melanoma 76.2% | MDA-MB-231 breast 58.2% | RXF 393 renal 19.6% | SF-268 CNS 65.6% | SF-295 CNS 22.8% | UACC-257 melanoma 56.8% | M14 melanoma 19.9%
active: NCI-H522 lung -33.7% | COLO 205 colon 4.09% | SF-539 CNS 3.94%

CC(=O)N(N=Nc1ccccc1)c1cccc2ccccc12
active: DU-145 prostate 9.87%
inactive: NCI-H23 lung 86.9% | NCI-H226 lung 92.5% | NCI-H322M lung 94.3% | HOP-62 NSCLC 90.5% | NCI-H460 lung 55.7% | HOP-92 NSCLC 96.5% | NCI-H522 lung 75.1% | A549/ATCC NSCLC 97.4% | 786-0 renal 97.6% | COLO 205 colon 91.9% | K-562 leukemia 89.5% | MALME-3M melanoma 128% | MDA-MB-231 breast 78.2% | RXF 393 renal 89.6% | SF-268 CNS 92.8% | SF-295 CNS 68.2% | SF-539 CNS 111% | UACC-257 melanoma 103% | M14 melanoma 90.9%

O=CC1(C2(C=O)c3ccccc3-c3ccccc32)c2ccccc2-c2ccccc21
active: NCI-H23 lung -28.8% | NCI-H226 lung -47.2% | NCI-H322M lung -20.9% | HOP-62 NSCLC -76.3% | NCI-H460 lung -46.9% | HOP-92 NSCLC -74.8% | NCI-H522 lung -84.5% | A549/ATCC NSCLC -50.5% | 786-0 renal -84.4% | COLO 205 colon -56% | DU-145 prostate -63.3% | K-562 leukemia -13.6% | MALME-3M melanoma -71.8% | MDA-MB-231 breast -12.5% | RXF 393 renal -61.4% | SF-268 CNS -46.9% | SF-295 CNS -59.8% | SF-539 CNS -64.5% | UACC-257 melanoma -76.1% | M14 melanoma -67.1%

Nc1ncnc2c1N=C(c1ccc3c(c1)OCO3)CC(c1cccc(Nc3ccnc4cc(Cl)ccc34)c1)N2 (stereo not given)
active: K-562 leukemia 2.1%
inactive: NCI-H23 lung 49.8% | NCI-H226 lung 69.8% | NCI-H322M lung 76.2% | HOP-62 NSCLC 64% | NCI-H460 lung 59.8% | HOP-92 NSCLC 26.6% | NCI-H522 lung 58% | A549/ATCC NSCLC 67.2% | 786-0 renal 55.1% | COLO 205 colon 82.7% | DU-145 prostate 63.1% | MALME-3M melanoma 97.3% | MDA-MB-231 breast 70.1% | RXF 393 renal 72.2% | SF-268 CNS 69.3% | SF-295 CNS 46.6% | SF-539 CNS 86.3% | UACC-257 melanoma 59.3% | M14 melanoma 57.3%

CN(C)Cc1ccc(NC(=O)c2cncc(C#Cc3cnc(N)c4ncccc34)c2)cc1F
inactive: NCI-H23 lung 78.1% | NCI-H226 lung 130% | NCI-H322M lung 109% | HOP-62 NSCLC 96.5% | NCI-H460 lung 67.4% | HOP-92 NSCLC 80.7% | NCI-H522 lung 100% | A549/ATCC NSCLC 65.7% | COLO 205 colon 49.5% | DU-145 prostate 86.8% | MALME-3M melanoma 65.6% | RXF 393 renal 40.1% | SF-268 CNS 94% | SF-295 CNS 95.9% | SF-539 CNS 95.4% | UACC-257 melanoma 88.7%
active: 786-0 renal -71.8% | K-562 leukemia -4.46% | MDA-MB-231 breast -73.1% | M14 melanoma -84.5%

COc1cc(CNS(=O)(=O)c2ccc(C)cc2)ccc1OCc1cn(-c2ccc(Br)cc2)nn1
inactive: NCI-H23 lung 103% | NCI-H226 lung 93.5% | NCI-H322M lung 101% | HOP-62 NSCLC 92.4% | NCI-H460 lung 110% | HOP-92 NSCLC 112% | NCI-H522 lung 91.8% | A549/ATCC NSCLC 99.5% | 786-0 renal 109% | COLO 205 colon 120% | DU-145 prostate 104% | K-562 leukemia 94.3% | MALME-3M melanoma 104% | MDA-MB-231 breast 103% | RXF 393 renal 97.1% | SF-268 CNS 93.8% | SF-295 CNS 97.2% | SF-539 CNS 107% | UACC-257 melanoma 110% | M14 melanoma 106%
